The panel holds about 83,000 compounds, 20% with a hit somewhere; the sample as a whole holds those more often.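 Compound tested at a single concentration for 48 hours in 96-well plates; a percent growth value below 10 was scored as active.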 Active and inactive are the calls of the source.
What was measured:
Test in all cases: NCI-60 one-dose screen, 48 h (100 = growth as untreated, 0 = no growth, -100 = all killed)
Settings in all cases: 10 µM unless noted
HCT-15 colon = tested on: HCT-15 colon
HT29 colon = tested on: HT29 colon
SNB-75 CNS = tested on: SNB-75 CNS
SNB-19 CNS = tested on: SNB-19 CNS
U251 CNS = tested on: U251 CNS
PC-3 prostate = tested on: PC-3 prostate
UACC-62 melanoma = tested on: UACC-62 melanoma
LOX IMVI melanoma = tested on: LOX IMVI melanoma
SK-MEL-28 melanoma = tested on: SK-MEL-28 melanoma
SK-MEL-2 melanoma = tested on: SK-MEL-2 melanoma
SN12C renal = tested on: SN12C renal
UO-31 renal = tested on: UO-31 renal
TK-10 renal = tested on: TK-10 renal
ACHN renal = tested on: ACHN renal
CAKI-1 renal = tested on: CAKI-1 renal
A498 renal = tested on: A498 renal
CCRF-CEM leukemia = tested on: CCRF-CEM leukemia
MOLT-4 leukemia = tested on: MOLT-4 leukemia
EKVX NSCLC = tested on: EKVX NSCLC
SK-MEL-5 melanoma = tested on: SK-MEL-5 melanoma

Measured: growth

N=C(N)c1ccc(-c2ccc(-c3ccc(Cl)cc3)o2)nc1
inactive: MOLT-4 leukemia 102%
active: HCT-15 colon -75.1% | HT29 colon -92.9% | SNB-75 CNS -97.8% | SNB-19 CNS -87.2% | U251 CNS -98.1% | PC-3 prostate -90% | UACC-62 melanoma -96.8% | LOX IMVI melanoma -90.4% | SK-MEL-28 melanoma -94.2% | SK-MEL-2 melanoma -90.7% | SN12C renal -80.7% | UO-31 renal -85.8% | TK-10 renal -95.1% | ACHN renal -91.5% | CAKI-1 renal -85.5% | A498 renal -58.4% | CCRF-CEM leukemia -57.5%

CCN1C(=O)N(CC)C2C1NN=c1s/c(=C\c3cccc(F)c3)c(=O)n12 (stereo not drawn)
active: SNB-75 CNS 6.61% | A498 renal -15.3%
inactive: HCT-15 colon 15.7% | HT29 colon 10.4% | SNB-19 CNS 34.6% | U251 CNS 29.4% | PC-3 prostate 24.7% | UACC-62 melanoma 33.3% | SK-MEL-28 melanoma 57.8% | SK-MEL-2 melanoma 51.5% | SN12C renal 31.5% | UO-31 renal 50.8% | TK-10 renal 61.8% | ACHN renal 29.1% | CAKI-1 renal 40.8%

COc1cccc(/C=C2\SC(N3CCN(c4ccccn4)CC3)=NC2=O)c1
inactive: HCT-15 colon 105% | HT29 colon 84.7% | SNB-75 CNS 102% | SNB-19 CNS 99.4% | U251 CNS 105% | PC-3 prostate 88.9% | UACC-62 melanoma 95.9% | LOX IMVI melanoma 94.7% | SK-MEL-28 melanoma 110% | SK-MEL-2 melanoma 86.9% | SN12C renal 102% | UO-31 renal 84.5% | TK-10 renal 90.9% | ACHN renal 104% | CAKI-1 renal 104% | CCRF-CEM leukemia 63.4% | MOLT-4 leukemia 90.4%

COc1cc(C2CC(c3c(C)[n+]([O-])c4ccccc4[n+]3[O-])=NN2)cc(OC)c1OC (stereo not drawn)
inactive: HCT-15 colon 97.3% | HT29 colon 120% | SNB-75 CNS 99.4% | SNB-19 CNS 101% | U251 CNS 99.6% | PC-3 prostate 102% | UACC-62 melanoma 105% | LOX IMVI melanoma 98% | SK-MEL-28 melanoma 116% | SK-MEL-2 melanoma 96.4% | EKVX NSCLC 123% | SN12C renal 94.4% | UO-31 renal 94.6% | TK-10 renal 122% | ACHN renal 103% | CAKI-1 renal 106% | A498 renal 97.5% | CCRF-CEM leukemia 87.5% | MOLT-4 leukemia 94.4%

O=S(=O)(NCCCNc1cc(-c2cn(-c3ccccc3)nc2-c2cccc(O)c2)ccn1)c1cccc(F)c1
inactive: SNB-75 CNS 49.5% | U251 CNS 40.1% | PC-3 prostate 15.5% | SK-MEL-5 melanoma 20% | UACC-62 melanoma 50.5% | LOX IMVI melanoma 13.7% | SK-MEL-28 melanoma 44.3% | SK-MEL-2 melanoma 66.3% | EKVX NSCLC 39% | SN12C renal 65.9% | UO-31 renal 35.6% | TK-10 renal 58.9% | ACHN renal 43.7% | CAKI-1 renal 41% | A498 renal 46.6% | CCRF-CEM leukemia 36.3%
active: HCT-15 colon 9.95% | HT29 colon 8.11%

COc1ccc(/C=C/C(=O)OCC(=O)NNC(=O)c2ccccc2)cc1OC
inactive: HCT-15 colon 108% | HT29 colon 105% | SNB-75 CNS 78.2% | SNB-19 CNS 111% | U251 CNS 97% | PC-3 prostate 97.3% | UACC-62 melanoma 98.4% | LOX IMVI melanoma 87.1% | SK-MEL-28 melanoma 125% | SK-MEL-2 melanoma 68.6% | EKVX NSCLC 84.4% | SN12C renal 101% | UO-31 renal 80.9% | TK-10 renal 121% | ACHN renal 90.2% | CAKI-1 renal 83.5% | A498 renal 93% | CCRF-CEM leukemia 93.8% | MOLT-4 leukemia 70.1%

Cc1cc2c(C(C)C)c(O)c(O)c(C=NCCCCC(=O)O)c2c(O)c1-c1c(C)cc2c(C(C)C)c(O)c(O)c(C=NCCCCC(=O)O)c2c1O
inactive: HCT-15 colon 34.7% | HT29 colon 46.6% | SNB-75 CNS 62.1% | SNB-19 CNS 30.9% | U251 CNS 24% | PC-3 prostate 29.2% | UACC-62 melanoma 59.2% | LOX IMVI melanoma 43.4% | SK-MEL-28 melanoma 64.2% | SK-MEL-2 melanoma 43.6% | EKVX NSCLC 38.4% | SN12C renal 49.2% | UO-31 renal 74.2% | TK-10 renal 49% | ACHN renal 62% | CAKI-1 renal 73.1% | A498 renal 56.3% | CCRF-CEM leukemia 29.8% | MOLT-4 leukemia 34.9%

COc1cc(/C=C2\CCCC3=C2NC(C)=NC3c2cc(OC)c(OC)c(OC)c2)cc(OC)c1OC (stereo not drawn)
active: HCT-15 colon 4.23% | HT29 colon 7.9% | U251 CNS 9.77% | UACC-62 melanoma 9.03% | LOX IMVI melanoma -41.2% | CCRF-CEM leukemia -19.1% | MOLT-4 leukemia -22.9%
inactive: SNB-75 CNS 21.9% | SNB-19 CNS 61.2% | PC-3 prostate 42.7% | SK-MEL-28 melanoma 31.9% | SK-MEL-2 melanoma 26.6% | SN12C renal 10.8% | UO-31 renal 51.1% | TK-10 renal 44.5% | ACHN renal 12.5% | CAKI-1 renal 11.4% | A498 renal 16.3%

COc1ccc(/C(=N/O)c2cc(OC)c(OC)c(OC)c2)c(OC)c1N
active: SNB-75 CNS 8.03% | A498 renal -4.33%
inactive: HCT-15 colon 24.5% | HT29 colon 13.7% | SNB-19 CNS 45.2% | U251 CNS 27.5% | PC-3 prostate 19.2% | UACC-62 melanoma 31.7% | LOX IMVI melanoma 45% | SK-MEL-28 melanoma 59.2% | SK-MEL-2 melanoma 36.5% | EKVX NSCLC 47.4% | SN12C renal 52.8% | UO-31 renal 49.3% | TK-10 renal 35.3% | ACHN renal 43.3% | CAKI-1 renal 23.9% | CCRF-CEM leukemia 22.3% | MOLT-4 leukemia 27.8%

O=C(O)c1cn(C2CC2)c2cc(N3CCN(S(=O)(=O)c4ccc(Cl)c(Cl)c4)CC3)c(F)cc2c1=O
active: HCT-15 colon 6.24% | HT29 colon 0.259% | LOX IMVI melanoma 1.21% | SK-MEL-2 melanoma -9.56% | ACHN renal 4.95% | CAKI-1 renal 3.06% | MOLT-4 leukemia 3.44%
inactive: SNB-75 CNS 13.2% | SNB-19 CNS 24.7% | U251 CNS 12.4% | PC-3 prostate 16.2% | UACC-62 melanoma 29.6% | SK-MEL-28 melanoma 48.5% | SN12C renal 10.4% | UO-31 renal 10% | TK-10 renal 33.2% | CCRF-CEM leukemia 16.9%

CCOC(=O)c1cc(/C(=N\O)c2cc(OC)c(OC)c(OC)c2)n2cc(C)cc(C)c12
inactive: HCT-15 colon 17.9% | SNB-75 CNS 25.1% | U251 CNS 12.6% | PC-3 prostate 41% | SK-MEL-5 melanoma 12.1% | LOX IMVI melanoma 31.8% | SK-MEL-28 melanoma 56.1% | EKVX NSCLC 37.7% | SN12C renal 30.3% | UO-31 renal 48.7% | TK-10 renal 26.7% | ACHN renal 10.5% | CAKI-1 renal 37.1%
active: HT29 colon 6.89% | SK-MEL-2 melanoma 2.79% | A498 renal -6.21% | CCRF-CEM leukemia 9.43%

COc1cc(/C=C/C(=O)c2ccccc2O)ccc1OCCCOc1cc2c(cc1OC)C(=O)N1CCC[C@H]1C=N2
inactive: PC-3 prostate 10.7% | EKVX NSCLC 19.7%
active: HCT-15 colon -3.51% | HT29 colon -41.4% | SNB-75 CNS -57.7% | U251 CNS -74.7% | SK-MEL-5 melanoma -76.5% | UACC-62 melanoma -82.4% | LOX IMVI melanoma -60.8% | SK-MEL-28 melanoma -64.3% | SK-MEL-2 melanoma -61.1% | SN12C renal 6.22% | UO-31 renal -54.5% | TK-10 renal -27.9% | ACHN renal -13.8% | CAKI-1 renal -35.3% | A498 renal -68.4% | CCRF-CEM leukemia 5.24% | MOLT-4 leukemia -11.2%

c1ccc([P+](CCC[P+](c2ccccc2)(c2ccccc2)c2ccccc2)(c2ccccc2)c2ccccc2)cc1
inactive: HCT-15 colon 101% | HT29 colon 66.9% | SNB-75 CNS 54% | U251 CNS 40% | PC-3 prostate 38% | SK-MEL-5 melanoma 75.1% | UACC-62 melanoma 62.5% | LOX IMVI melanoma 86.6% | SK-MEL-28 melanoma 75.1% | SK-MEL-2 melanoma 71.1% | SN12C renal 78% | UO-31 renal 82.3% | TK-10 renal 81.8% | ACHN renal 98.5% | CAKI-1 renal 94.7% | A498 renal 86.1% | CCRF-CEM leukemia 45.8% | MOLT-4 leukemia 79.6%

COC(=O)CC/C(C)=N\Nc1ccc([N+](=O)[O-])cc1
inactive: HCT-15 colon 34.8% | HT29 colon 46.6% | SNB-75 CNS 91.5% | U251 CNS 68.4% | PC-3 prostate 45.8% | SK-MEL-5 melanoma 73.8% | UACC-62 melanoma 26.6% | LOX IMVI melanoma 16.2% | SK-MEL-28 melanoma 96% | SK-MEL-2 melanoma 57.3% | EKVX NSCLC 59.2% | SN12C renal 81.9% | UO-31 renal 35.5% | TK-10 renal 63.3% | ACHN renal 36.2% | CAKI-1 renal 41.4% | A498 renal 77.3% | CCRF-CEM leukemia 35% | MOLT-4 leukemia 34%

CC1=NN2C(=NC3=C(CCC/C3=C\c3ccc(Cl)cc3)C2c2ccc(Cl)cc2)S1 (stereo not drawn)
inactive: HCT-15 colon 89.3% | HT29 colon 48.1% | SNB-75 CNS 100% | U251 CNS 85.9% | PC-3 prostate 95.3% | SK-MEL-5 melanoma 96.6% | UACC-62 melanoma 83% | LOX IMVI melanoma 60.6% | SK-MEL-28 melanoma 99.3% | SK-MEL-2 melanoma 86.3% | SN12C renal 102% | UO-31 renal 86.1% | TK-10 renal 111% | ACHN renal 98.2% | CAKI-1 renal 99.9% | CCRF-CEM leukemia 84.7%

CC(=O)Nc1ccc(S(=O)(=O)N2C(=O)CCC2C(=O)Nc2ccc(Br)cc2)cc1 (stereo not drawn)
inactive: HT29 colon 21.4% | SNB-75 CNS 59% | U251 CNS 22.2% | PC-3 prostate 17% | SK-MEL-5 melanoma 17.6% | UACC-62 melanoma 15.3% | SK-MEL-28 melanoma 50.2% | SK-MEL-2 melanoma 36.1% | SN12C renal 49.9% | UO-31 renal 21.9% | TK-10 renal 63.6% | ACHN renal 45.3% | CAKI-1 renal 32.3% | A498 renal 16.8%
active: HCT-15 colon 7.48% | LOX IMVI melanoma 6.05% | CCRF-CEM leukemia 2.98% | MOLT-4 leukemia 5.48%

Cn1c(C(N)=O)cc2c1-c1nc(NC3CCCCC3)ncc1CCC2
inactive: HCT-15 colon 90.5% | HT29 colon 91.4% | SNB-75 CNS 104% | U251 CNS 83.8% | PC-3 prostate 94.8% | SK-MEL-5 melanoma 95% | UACC-62 melanoma 103% | SK-MEL-28 melanoma 97.4% | SK-MEL-2 melanoma 105% | SN12C renal 90.9% | UO-31 renal 67.2% | TK-10 renal 89.4% | ACHN renal 85.8% | CAKI-1 renal 83.3% | A498 renal 46% | CCRF-CEM leukemia 93.9% | MOLT-4 leukemia 85.1%

Reference: PubChem BioAssay (NCI)
